Assay outcomes (PubChem BioAssay)
Mtb MenB inh: inhibitors of Mycobacterium tuberculosis MenB enzyme. MenB enzyme assay, absorbance read-out. inhibition, % (concentration not given with the values). hit rate 0.43% among 100,000; in the data active = inhibition above about 21%, passing the limit was not always enough
Polio RdRp inh: poliovirus RNA polymerase inhibition. P03300. poliovirus polymerase elongation, fluorescence polarization; active compounds read low. % elongation, % (compound at 16.7 µg/mL). hit rate 0.66% among 150,000. AID 588519; in the data active = % elongation below about 90%
Target sequence (P03300 1749-2209 limits assumed): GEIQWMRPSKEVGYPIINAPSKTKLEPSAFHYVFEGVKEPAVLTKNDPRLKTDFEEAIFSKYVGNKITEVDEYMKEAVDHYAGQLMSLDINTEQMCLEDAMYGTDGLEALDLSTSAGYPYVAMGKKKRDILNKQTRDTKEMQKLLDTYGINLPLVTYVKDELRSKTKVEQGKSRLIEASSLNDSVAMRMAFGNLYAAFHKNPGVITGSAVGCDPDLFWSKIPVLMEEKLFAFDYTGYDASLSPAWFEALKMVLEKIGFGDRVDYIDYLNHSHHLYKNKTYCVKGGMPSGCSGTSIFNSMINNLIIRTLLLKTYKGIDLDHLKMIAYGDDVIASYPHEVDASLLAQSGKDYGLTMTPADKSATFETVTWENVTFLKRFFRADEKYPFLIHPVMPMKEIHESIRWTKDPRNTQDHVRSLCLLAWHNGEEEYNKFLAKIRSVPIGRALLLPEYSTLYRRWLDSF
MbtI inh: MbtI salicylate synthase inhibition; P9WFX0; hit rate 0.89% among 100,000; purified MbtI enzyme, fluorescence intensity read-out; inhibition, % (test concentration not listed); in the data active = inhibition mostly above about 56%, no sharp cut-off; inactive = mostly below about 77%
AID504770: growth inhibitors of E. coli YBA685 in a screen for V. cholerae RctB (chromosome II replication) inhibitors; E. coli YBA685 rctB-dependent plasmid, OD600 growth, 3 h; active compounds read low; z-score (concentration not given with the values); hit rate 0.27% among 130,000; in the data active = z-score below about -2, passing the limit was not always enough
Active calls of the source: *; . = not tested or not shown; ! = a repeat was not active. Compounds with a hit are over-represented: about 1.4% of the library has one in this group of screens.

SMILES | Mtb MenB inh | Polio RdRp inh | MbtI inh | AID504770
Cc1ccc(C(C)NC(=O)/C=C/c2ccccc2)c(C)c1 (configuration not stated) | . | . | . | 1
CCS(=O)(=O)c1ccc2oc(=S)n(CN(C)Cc3ccccc3)c2c1 | 2.6 | 100.0 | 17.2 | 0.55
COC(=O)C1=C(C)NC(C)=C(C(=O)OC)C1c1ccccc1[N+](=O)[O-] | -4.0 | 101.0 | 79.2*! | 0.75
C=CCN(CC=C)Cn1nc(Nc2ccccc2F)sc1=S | 3.4 | 107.0 | 99.4* | 0.35
O=C(O)/C=C/c1ccco1 | -10.9 | 101.0 | 24.6 | 0.5
Cc1ccc(-n2nc(C(=O)NC(C)CCc3ccccc3)c3c4ccccc4n(C)c3c2=O)cc1 (configuration not stated) | -12.0 | 105.0 | 13.1 | -2.8*
N#CC(C#N)=C(O)c1c(Cl)cccc1Cl | . | . | . | 0.2
N#CC(C#N)=NNc1ccccc1C(N)=O | -446.8 | 101.0 | 26.0 | -3.65*
Cc1nc2ccccc2n1CC(=O)OCC(=O)N1c2ccccc2CC1C (configuration not stated) | . | 100.0 | -3.5 | -0.4
Cc1cc(C)c(CO)c(C)c1CO | -26.4 | 102.0 | 3.7 | 1.35
CCCn1c(SCC(=O)N2N=C(c3ccccc3)CC2c2ccc(OC)cc2)n[nH]c1=O (configuration not stated) | -37.8 | 106.0 | -7.8 | 0.45
O=C(O)Cc1ccc(NCc2ccc(Br)cc2)cc1 | 3.8 | 102.0 | 65.7* | -0.65
CCOC(=O)N1CCN(C(=O)CSc2ncc(C(=O)O)n2-c2ccc(F)cc2)CC1 | 2.0 | 94.0 | -7.6 | 0.5
CC(=O)NCCCc1[nH]n(-c2ccccc2)c(=O)c1NC(=O)c1ccccc1 | 9.7 | 87.0* | 20.9 | -0.1
O=C(COC(=O)c1ccccc1Cl)c1ccc(Cl)cc1 | 1.8 | 105.0 | -7.8 | -0.45
COC(=O)c1ccc(Oc2ncc(C(F)(F)F)cc2Cl)cc1 | . | . | . | -0.1
O=C(Nc1ccccc1)N1CCCCC1 | 2.0 | 101.0 | -9.4 | -0.85
CCOc1ccc(-c2nc(NC(C)=O)c3c(=O)oc4c(OC)cccc4c3n2)cc1 | -16.0 | 100.0 | -5.5 | -0.1
COCc1c(C(=O)NCc2nnc3ccccn23)oc2ccccc12 | -4.0 | 106.0 | -1.9 | -0.1
Cc1cc(C)nc(SCC(=O)OCC(=O)c2ccc3[nH]c(=O)[nH]c3c2)n1 | 1.7 | 101.0 | 0.0 | -0.6
CCOC(=O)c1c(NC(=O)c2cc(-c3cccc(OC)c3)on2)sc2c1CCCC2 | . | 77.0* | . | .
NNc1ccc(Br)cc1 | 21.8 | 106.0 | . | -6.35*
Nc1ncc(N=Nc2cc(C(=O)O)ccc2Cl)s1 | -361.8 | 94.0 | 50.4 | -0.35
COc1ccc(OC(=O)c2c(Cl)cccc2Cl)cc1 | . | . | . | -0.7
O=C(CSc1ccc2ccccc2c1)NCCc1ccc(O)c(O)c1 | . | 100.0 | 92.8* | -0.3
SMILES | Mtb MenB inh | Polio RdRp inh | MbtI inh | AID504770
CCSc1ccccc1C(=O)NCCCn1ccnc1 | 39.8* | 102.0 | 18.2 | 0.6
CNc1nc(SCC(=O)OC)nc(N2CCOCC2)n1 | 55.9* | 104.0 | 2.5 | 1.15
Cc1nnc(SCc2ccc(C(=O)c3ccc(F)cc3)cc2)[nH]c1=O | . | . | . | 0.55
Cc1cc(C)c(S(=O)(=O)N(CCC(C)C)S(=O)(=O)c2ccccc2C#N)c(C)c1 | -5.0 | 98.0 | -3.6 | -4.05*
O=C1NC(=S)N(c2ccccc2)C(=O)/C1=C/C=C/c1ccco1 | -43.1 | 109.0 | 0.6 | -1.25
O=C1CSc2sc(=S)sc2S1 | -121.0 | 88.0* | 46.9 | -0.8
O=C(NC1(O)C(=O)c2ccccc2C1=O)c1ccccn1 | -10.5 | 54.0* | -7.5 | 0.6
Cc1cc(C)c(C(=O)O)c(=S)[nH]1 | -22.2 | 102.0 | 89.4* | -2.45*
CC(=O)N1CC(C)Oc2ccc(S(=O)(=O)Nc3ccccc3C)cc21 (configuration not stated) | -23.5 | 103.0 | -16.5 | -0.4
COc1ccc(Cl)cc1NC(=O)c1sc2nc(-c3ccc(OC)c(OC)c3)ccc2c1N | . | 104.0 | . | .
COCCCn1c(=O)c2ccccc2n(CC(N)=O)c1=O | 27.8* | 101.0 | 58.3 | -0.5
CCS(=O)(=O)c1nnnn1-c1ccccc1 | 41.6* | 103.0 | 29.2 | -0.2
CC1=CC(=O)C=C(C)C1=NS(=O)(=O)c1ccccc1 | -11.3 | 103.0 | 96.4* | 2.05
COc1ccc([C@H]2NC(=O)C(=C=[N-])C(=O)[C@@H]2[n+]2ccccc2)cc1 | -16.0 | 37.0* | . | 0.45
COC(=O)c1cc(=O)c2cc(C)ccc2o1 | -22.4 | 103.0 | -28.0 | -0.3
CCc1ccc(NC(=O)/C=C/c2ccco2)cc1 | 5.5 | 98.0 | 14.7 | -0.7
O=C(O)CCN1CCCC1 | 7.6 | 100.0 | -6.3 | -0.3
O=S(=O)(Cc1ccccc1)c1nnnn1-c1ccccc1 | . | . | -6.2 | 0.5
Cc1cc(C(=O)O)c2cc(O)ccc2n1 | 8.6 | 99.0 | . | 0.3
Nc1nc(-c2cccs2)c(C(=O)C(F)(F)F)s1 | -5.9 | 100.0 | 63.0* | -0.4
CC(C)CNC(=O)c1cccc(S(=O)(=O)N2CCCCC2)c1 | . | 105.0 | -7.6 | -4.8*
Cc1cc(Br)ccc1NC(=O)c1sc2nc3n(c(=O)c2c1C)CCCC3 | . | 110.0 | . | .
O=C(COC(=O)c1ccc(Cl)s1)c1ccc2[nH]c(=O)[nH]c2c1 | -12.4 | 79.0* | 5.2 | 0.4
O=C(CSc1n[nH]c(Cc2ccccc2)n1)NC1CCCCC1 | -9.3 | 98.0 | -9.2 | 0.85
CC(=O)Nc1ccc(O)c(C(=O)O)c1 | . | . | . | -0.65
SMILES | Mtb MenB inh | Polio RdRp inh | MbtI inh | AID504770
Cc1cc(Cl)ccc1OCCSc1nnc(-c2cccs2)o1 | . | 10.0* | . | .
Clc1ccc2c(c1)CCN2 | 36.3* | 100.0 | 27.1 | -2.15
CN1CCN(S(=O)(=O)c2ccc3oc(=O)c4ncn(C)c4c3c2)CC1 | -6.4 | 102.0 | -178.9 | -2.35*
O=C1CSc2nnc(-c3cccs3)n21 | 0.4 | 57.0* | -101.5 | -0.6
Fc1ccc(NC(=S)N2CCCCC2)cc1 | -7.4 | 100.0 | -2.2 | -0.1
CC(=O)Nc1nc(NC(C)=O)n(-c2ccccc2)n1 | 4.2 | 103.0 | 17.1 | 2.4
COC(=O)c1cc2c(ccn2-c2ccc(F)cc2)n1CC(=O)c1ccc(OC)cc1 | 0.7 | 101.0 | -4.5 | 0.45
O=C1NC(=O)NC(=C/C=C/c2ccc(-c3ccc(Cl)cc3Cl)o2)N1 | -17.5 | 102.0 | 57.2* | 1.45
CCN(CC)c1ncnc2sc(C)c(C)c12 | . | 100.0 | -0.2 | 0.2
COC(=O)c1ccc(/C=C/C(=O)OCC#N)cc1 | 3.2 | 88.0* | 0.6 | 0.4
NCCNCC1COC2(CCCCCCCCCCC2)O1 (configuration not stated) | 4.7 | 100.0 | -0.4 | -2.85*
COc1ccc(C(=O)Nc2nccs2)c(F)c1 | -25.6 | 104.0 | -2.4 | -2.95*
O=C(CC(=O)N1CCCCCC1)Nc1ccc2nc3n(c(=O)c2c1)CCCCC3 | . | . | . | 1.55
CC(NC(CC(=O)c1ccc(F)cc1)C(=O)O)c1ccccc1 (configuration not stated) | 83.3* | 105.0 | . | -0.5
S=c1[nH]nc(NC2CC2)s1 | -37.3 | 102.0 | 89.0* | 2.2
c1csc(-c2nnc3n2-c2ccccc2SC3)c1 | -28.4 | 109.0 | -12.6 | -1.55
N#Cc1ccc(OC(C(F)(F)F)C(F)(F)F)cc1C#N | -22.7 | 100.0 | 1.3 | -0.45
